Rows were chosen to be rich in hits. Some 4.1% of all compounds tested hit in one or more screens of this group.
hcDAF12 agonist – activates DAF-12 receptor from parasite H. contortus. activation, % at 6.8 µM. hit rate 1.4% among 370,000. HEK293 hcDAF-12 lit1-tk-luc reporter, luminescence; 0% DMSO, 100% Δ7-dafachronic acid;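 active = activation above the mean of all tested compounds plus 3 SD, cut at about 5.5% in these data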
DAX1 inh-1 – inhibits human nuclear receptor DAX1; P51843; HEK293 Gal4-DAX1 luciferase reporter, luminescence; hit rate 0.99% among 340,000; inhibition, % at 6.75 µM; AID 504766;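 active = inhibition above the mean over all tested compounds plus 3 SD, cut at about 4.2% in these data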;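 note: inhibition shows as a rise in luminescence from relieved DAX1 repression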
Target sequence (P51843 207-470 limits assumed): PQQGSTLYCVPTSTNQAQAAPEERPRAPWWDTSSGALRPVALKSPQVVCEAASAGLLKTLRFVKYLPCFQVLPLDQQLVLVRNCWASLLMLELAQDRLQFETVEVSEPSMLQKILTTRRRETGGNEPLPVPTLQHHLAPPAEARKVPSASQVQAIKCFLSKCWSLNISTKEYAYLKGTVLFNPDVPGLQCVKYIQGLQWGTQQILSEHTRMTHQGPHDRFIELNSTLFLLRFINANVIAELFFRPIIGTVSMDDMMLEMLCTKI
hgDAF12 agonist – activates the H. glycines DAF-12 receptor ligand-binding domain; HEK293 GAL4-hgDAF12 UAS-luciferase reporter, agonist luminescence; normalized to butyrate control; activation, % at 6.8 µM; hit rate 1.8% among 370,000;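 active = activation above a cutoff set at the mean of all screened compounds plus 3 SD, cut at about 10% in these data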
DAX1 inh-2 – inhibitors of DAX1 repression of SF-1 activated StAR promoter; HEK293T StAR-luciferase reporter, SF-1/DAX-1 repression relief; inhibition, % at 6.8 µM; hit rate 1.1% among 370,000; AID 652010;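 active = inhibition above the mean over all tested compounds plus 3 SD, cut at about 3.6% in these data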;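 note: higher inhibition means more luminescence from relief of DAX-1 repression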
ssDAF-12 act – activators of S. stercoralis DAF-12 nuclear receptor | hit rate 1% among 370,000 | HEK293 ssDAF-12/GRIP1 lit1-tk-luc reporter, luminescence; % of 3 µM dafachronic acid response | activation, % at 6.8 µM | AID 652126;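 active = activation above the mean over all tested compounds plus 3 SD, cut at about 0.9% in these data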
hgDAF12 conf – confirmation of H. glycines DAF-12 agonists. hit rate 80% among 3,300. shares compounds with hgDAF12 agonist. HEK293 GAL4-hgDAF12 luciferase reporter, agonist mode; percent of butyrate response. activation, % at 6.8 µM;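 active = mean activation over triplicate wells above the hit cutoff derived from the earlier primary screen, cut at about 11% in these data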
LXRb DAF12 ctr – counter-screen for DAF-12 agonists: agonists of human LXR-beta; shares compounds with hgDAF12 agonist; HEK293 Gal4-LXR luciferase reporter, 24 h; activation, % at 6.8 µM; 3,300 tested, under 10 active;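 active = mean activation of the triplicate above a set limit carried over from the primary screen, none filed active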
Hits are given with their value; i = inactive; nt = no result given.

SMILES	hcDAF12 agonist	DAX1 inh-1	hgDAF12 agonist	DAX1 inh-2	ssDAF-12 act	hgDAF12 conf	LXRb DAF12 ctr
O=C(Nc1ccc(N2CCCCC2)cc1)C(Cl)c1ccccc1 (configuration not stated)	i	i	19	i	i	i	i
O=C(Nc1ccc(N2CCCC2)cc1)C(c1ccccc1)c1ccccc1	i	i	i	i	i	nt	nt
COc1ccc2occ(C(=O)c3cccs3)c2c1	i	i	15.0	i	i	13.2	i
O=C(O)CCC(=O)Nc1ccccc1C(=O)NCCc1ccccc1	5.9	i	19.2	i	i	i	i
CCNC(=O)CC1C(=O)N(C)C(=S)N1NC(=O)c1ccc(Cl)cc1 (configuration not stated)	i	i	i	i	i	nt	nt
COc1ccc(C(=O)N/N=C(\C)Cn2cnc([N+](=O)[O-])n2)cc1	i	i	14.6	i	i	i	i
O=C(c1ccc(-c2ccc(Cl)cc2Cl)o1)N1CCOCC1	i	4.4	18	i	i	12	i
COc1cc(/C=N/N2CCOCC2)ccc1OCc1ccccc1	i	i	17.9	i	i	i	i
c1coc(-c2nc3ccccc3nc2-c2ccco2)c1	i	i	i	i	i	nt	nt
O=C(O)c1ccccc1C(=O)Nc1ccc(-c2csc(-c3ccccc3)n2)cc1	i	i	16	i	i	i	i
C=CCNc1nc(-c2ccc(Cl)cc2)cs1	i	i	14.2	i	i	14.7	i
Cc1ccc2c(c1)C1CS(=O)(=O)N(CCc3ccccc3)CN1C2 (configuration not stated)	i	nt	i	i	i	nt	nt
CC(C)c1nnc(NC(=O)c2cccc(-n3cnnn3)c2)s1	i	i	i	i	i	nt	nt
CC1CCN(C(=O)CCc2nnc(-c3ccccc3)o2)CC1	i	i	14	i	i	11	i
OCCN1CCN(c2nccn3ccnc23)CC1	i	nt	i	i	i	nt	nt
COc1cccc(C(=O)Nc2ccc3c(c2)OCO3)c1OC	5.8	i	14	i	i	14	i
Cc1oc(-c2ccc(-c3ccccc3)cc2)nc1CN(C)C1CCOC1 (configuration not stated)	i	i	15.8	i	i	14.3	i
O=C(Nc1ccc(SC(F)F)cc1)c1ccc(F)cc1	i	i	14	i	i	14	i
O=C(N/N=C/c1ccccn1)c1ccco1	i	i	i	i	i	nt	nt
Cc1ccc(-c2cn3cccnc3n2)cc1	i	i	15.1	i	i	11.2	i
COc1ccc(NC(=O)c2cc3ccccc3[nH]2)cc1	i	6.1	17	i	i	13	i
COc1ccc(-c2c(C)nc3c(-c4ccccn4)cnn3c2N)cc1	i	i	14.3	i	i	10.5	i
CN(C)c1ccc(C2=NOC(CN3C(=O)c4ccccc4S3(=O)=O)C2)cc1 (configuration not stated)	i	i	13.5	i	i	17.5	i
COc1ccccc1/C=C/C=N/Nc1cccc(C(=O)O)c1	i	i	15	i	1.6	22	i
O=C(NCc1cccnc1)C(=O)C1C(=O)Nc2ccccc21 (configuration not stated)	i	i	i	i	i	nt	nt
SMILES	hcDAF12 agonist	DAX1 inh-1	hgDAF12 agonist	DAX1 inh-2	ssDAF-12 act	hgDAF12 conf	LXRb DAF12 ctr
COc1ccc(OCc2cc(C(=O)NCC3CCCCO3)no2)c(Cl)c1 (configuration not stated)	i	i	i	i	i	nt	nt
COc1ccc(Cc2c(-c3ccc(C)cc3)nc3c4ccccc4ccn23)c(C)c1	i	nt	i	i	i	nt	nt
Cc1ccc2nc(-c3ccc(NC(=O)CN4C(=O)NC(C)(c5ccc(OC(F)F)cc5)C4=O)cc3)sc2c1 (configuration not stated)	5.8	i	15	i	i	14	i
CC1CCCCC1NC(=O)CSc1nnc(-c2ccco2)n1N (configuration not stated)	i	i	i	i	i	nt	nt
CC(=O)Nc1ccc(-c2csc(NCc3ccco3)n2)cc1	i	i	15.3	i	i	12.1	i
O=C(CSc1nnc2ccccn12)N1CCc2ccccc2C1	i	i	i	i	i	nt	nt
O=C(NCc1ccccc1)[C@H]1CCCN1C(=O)[C@H]1CCCN1C(=O)c1cccc(Cl)c1	i	nt	i	i	i	nt	nt
CCOc1ncccc1C(=O)OCc1ccc(C(=O)OC)cc1	i	i	14.8	i	i	12.3	i
N#Cc1ccc(NC(=O)CSc2n[nH]c(=O)n2C2CC2)cc1	i	i	i	i	i	nt	nt
O=C(O)c1ccc(NCc2nc3ccccc3n2Cc2ccccc2)cc1	i	i	i	i	i	nt	nt
Clc1ccc(Cc2noc(-c3cccs3)n2)cc1	i	i	19	i	i	i	i
O=c1c(O)c(-c2ccc(O)cc2)oc2cc(O)cc(O)c12	i	i	15.0	i	i	i	i
O=[N+]([O-])C1C(c2ccccc2)C12c1ccccc1-c1ccccc12 (configuration not stated)	nt	i	nt	nt	nt	nt	nt
Nc1ncc(Br)cc1N=Cc1ccccc1	6.0	i	18	i	i	i	i
CN1CCN(c2ccc(S(=O)(=O)N3CCCCC3)cc2NC(=O)Cc2c(F)cccc2Cl)CC1	i	i	i	i	i	nt	nt
CC(=O)Nc1cccc(-c2ccnc3c2CC(C)(C(=O)Nc2ccc(Cl)c(C(F)(F)F)c2)O3)c1 (configuration not stated)	i	nt	i	i	i	nt	nt
C/C(=N\Nc1nnc2c3ccccc3n(C)c2n1)c1ccc(C)o1	i	i	i	i	i	nt	nt
COc1ccc(/C=N/Nc2ncc(Br)cn2)c(OC)c1	i	i	16	i	i	15	i
C/C(=N\NC(=S)NC(C)C)c1cccc([N+](=O)[O-])c1	i	i	i	i	i	nt	nt
COc1cc(/C=N/NC(=O)CCC(=O)Nc2ccc(F)cc2)ccc1O	i	i	24	i	i	i	i
CC(=O)N1CC=C2C(C#N)=C(N)C(C#N)(C#N)C(CCc3ccccc3)C2C1 (configuration not stated)	i	i	i	i	i	nt	nt
COc1ccc(NC(=O)CSc2nc3ccsc3c(=O)n2CCC(=O)O)c(OC)c1	i	i	14	i	i	i	i
O=C(N/N=C/c1sc(=O)n(-c2ccccc2)c1Cl)c1ccccc1	i	i	23.7	i	i	15.8	i
O=C(Nc1ccc2c(c1)OCCO2)c1ccc2nccnc2c1	i	i	15	4.3	i	15	i
CC(C)(C)C(=O)NC(=S)Nc1cccc(C(=O)O)c1	i	i	14.2	4.3	i	13.2	i
SMILES	hcDAF12 agonist	DAX1 inh-1	hgDAF12 agonist	DAX1 inh-2	ssDAF-12 act	hgDAF12 conf	LXRb DAF12 ctr
Cc1cc(NS(=O)(=O)c2ccc(NC(=O)CSc3nnc(SCc4ccc(Cl)cc4)s3)cc2)nc(C)n1	i	nt	i	i	i	nt	nt
NS(=O)(=O)c1ccc(C(=O)Nc2ccc(-c3nc4cccnc4s3)cc2)cc1	i	i	14	i	i	14	i
COc1ccc(C(=O)N2CCC[C@H]2C(=O)N2CCC[C@@H]2C(=O)NCc2ccccc2)cc1F	i	nt	i	i	i	nt	nt
COc1ccc(-n2ncc3c(N4CCC(C(N)=O)CC4)ncnc32)cc1	i	i	14.1	i	i	14.7	i
O=C(NCc1ccccc1)c1cccc(COc2ccc3c(c2)CCC3)c1	i	i	21.2	i	i	17.4	i
Cc1cc2sc(NC(=O)c3ccco3)nc2cc1Cl	i	i	13.7	i	i	19.9	i
O=C(Nc1ccccc1)OCCCc1ccccc1	i	i	16	i	i	12	i

Source: PubChem (The Scripps Research Institute Molecular Screening Center)
